From PubChem
This is a sample that favours compounds with a hit; in the whole collection about 1.1% have one here.
OPRM1-OPRD1 inv: inverse agonists of MOR-DOR heterodimerization, primary screen, cell-based, luminescence; cell-based MOR-DOR heterodimer luminescence, inverse agonism; inhibition, % at 9.3 µM; actives 0.21% (n = 340,000); in the data active means inhibition above about 22%, passing the limit was not always enough;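 further: 0% = cells with DMSO and 100% = wells without cells with DMSO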
MOR-DOR ag: agonists of OPRM1-OPRD1 heterodimerization, primary screen, cell-based, luminescence; Mu-type opioid receptor (Homo sapiens) + Delta-type opioid receptor (Homo sapiens), …; cells; activation, % at 9.3 µM; actives 0.3% (n = 340,000); AID 504326, 2011; in the data active means activation above about 18%;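 further: 0% = vehicle-treated cells and 100% = reference agonist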
HTR5A ag ctr: HTR5A agonists in luminescence cell assay, primary screen, counter-screen for OPRM1-OPRD1 heterodimer agonist project, full-deck HTS; cell-based; activation, % at 9.3 µM; actives 0.61% (n = 340,000); in the data active means activation mostly above about 9.5%, no sharp cut-off; inactive means mostly below about 7.6%;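 further: 0% = cells with vehicle only and 100% = reference agonist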
Target sequence (P47898 whole entry, looked up): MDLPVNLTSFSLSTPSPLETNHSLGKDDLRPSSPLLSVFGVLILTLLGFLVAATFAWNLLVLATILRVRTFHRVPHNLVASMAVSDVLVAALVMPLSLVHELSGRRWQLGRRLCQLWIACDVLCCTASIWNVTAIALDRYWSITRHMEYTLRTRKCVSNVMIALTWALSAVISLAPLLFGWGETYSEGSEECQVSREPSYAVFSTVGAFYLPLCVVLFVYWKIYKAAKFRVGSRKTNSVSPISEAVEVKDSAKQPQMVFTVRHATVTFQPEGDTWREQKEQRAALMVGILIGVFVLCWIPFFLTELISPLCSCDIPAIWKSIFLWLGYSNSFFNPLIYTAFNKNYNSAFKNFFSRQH
HTR5A inv ag: HTR5A inverse agonists in luminescence cell assay, primary screen, counter-screen for OPRM1-OPRD1 heterodimer inverse agonist project, full-deck HTS. HTR5A cell line, inverse agonism. inhibition, % at 9.3 µM. actives 0.083% (n = 340,000). AID 504634, 2011; in the data active means inhibition mostly above about 23%, no sharp cut-off; inactive means mostly below about 18%;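 further: 0% = cells with DMSO and 100% = no-cell wells with DMSO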
* = called active by the depositor.

SMILES | OPRM1-OPRD1 inv | MOR-DOR ag | HTR5A ag ctr | HTR5A inv ag
Cc1cc(OC(C)C(=O)NCC2CCCO2)cc(C)c1Cl (stereo not given) | 17 | -3 | 11* | -11
O=c1n(-c2ccccc2)c(=O)n2n1CCCC2 | 12 | -2 | 5 | -5
COc1ccccc1Nc1nc(N)nc(CCl)n1 | 1 | 0 | 3 | -12
O=C(CCn1c(=O)oc2ccc(Cl)cc21)NCCCN1CCOCC1 | 3 | -1 | -2 | -4
O=C1OC(N2CCN(C(=O)c3ccco3)CC2)c2ccccc21 (stereo not given) | 13 | -2 | 9.9* | -15
Cc1nc(CS(=O)(=O)c2ccccn2)sc1C(=O)NNC(=O)c1ccc(Cl)cc1 | 6 | -1 | 3 | -24
COCCn1c(SCC(=O)Nc2cc(C)on2)nc2ccccc2c1=O | 18 | -5 | 4 | -10
O=c1n(Cc2ccccc2Cl)nc2n1-c1ccccc1SC2 | 12 | -2 | 3 | 11
CNC(=S)N1CCn2cccc2C1c1ccc(F)cc1 (stereo not given) | -1 | 0 | 8.0* | -20
COc1cc(C(C#N)N2CCC(c3ccccc3)=N2)ccc1O (stereo not given) | 1 | 0 | 2 | -7
NC(N)=N/N=C/c1cc([N+](=O)[O-])ccc1O | 10 | -2 | 0 | 21
O=C(Nc1ncccn1)c1cc(-c2cccc(Br)c2)nc2ccccc12 | 12 | -3 | 2 | -5
O=C(O)CC1(CC(=O)Nc2ccc(C(F)(F)F)cc2)CCCC1 | 5 | -1 | 9.5* | -36
Cc1ccc2c(c1)C(CCN)C(=O)N2Cc1ccccc1 (stereo not given) | 65* | -11 | -21 | 57*
Cc1ccc(CN2C(=O)C(C)Nc3ncnc(N4CCN(c5ccccn5)CC4)c32)cc1 (stereo not given) | 55* | -12 | -17 | 56*
CCOC(=O)C1(CCOc2ccccc2)CCN(Cc2ccccc2O)CC1 | -4 | 1 | -3 | 12
Cc1ccc(NC(=O)C2CCCN(C(=O)NCc3ccccc3)C2)c(C)c1 (stereo not given) | 2 | 0 | 5 | -14
CCC(C(=O)N1CCN(S(=O)(=O)c2ccc(F)cc2)CC1)c1ccccc1 (stereo not given) | 10 | -2 | 1 | -2
O=C(COC(=O)/C=C/c1cccc(C(F)(F)F)c1)NCCN1C(=O)CSC1=O | 6 | -2 | -1 | 11
CCCCCCCCCS(=O)(=O)Nc1cc(C)ccn1 | 10 | -2 | 5 | -13
O=C(CSc1ncn[nH]1)Nc1ccc2c(c1)CCC2 | 2 | 0 | 12* | -42
Cc1ccc(-c2nc3ncccn3c2Nc2ccc3c(c2)OCCO3)cc1 | 5 | -1 | 10* | -1
CCOc1ccc(Cn2nnc(C(=O)Nc3cc(C)cc(C)c3)c2N)cc1 | -30 | 6 | 12* | -31
Cc1ccccc1-n1c(SCc2cc(=O)n3ccccc3n2)nc2[nH]ncc2c1=O | -2 | 0 | -1 | 2
CCC(CN(C)C)Oc1cc(NCc2ccccc2)c2ncn(C(C)C)c2c1 (stereo not given) | -140 | 24* | 21* | -63
SMILES | OPRM1-OPRD1 inv | MOR-DOR ag | HTR5A ag ctr | HTR5A inv ag
COC(=O)C1=C(C)N(Cc2ccccc2)C(=NCc2cccc(Cl)c2)N[C@H]1c1cccc(F)c1 | -154 | 28* | 3 | -8
Cc1nc(C)n(C(C)CNC(=O)c2ccco2)n1 (stereo not given) | 0 | 0 | 6 | -24
COc1ccc(S(=O)(=O)N2CCC(NC(=O)c3cccnc3)CC2)cc1 | 12 | -2 | -6 | -7
CCCc1cc(=O)n2nc(N3CCC(C(=O)Nc4c(F)c(F)c(F)c(F)c4F)CC3)sc2n1 | 14 | -3 | -2 | -7
CCOC(=O)C1CCN(C(=O)COC(=O)/C=C/c2ccc([N+](=O)[O-])cc2)CC1 | -5 | 1 | -2 | 5
COc1ccc(-c2nn(Cc3ccccc3)cc2C(=O)N2CCN(c3ncccn3)CC2)cc1OC | 5 | -1 | 12* | -30
O=C(NCc1ccccc1Cl)C1CCC(CNc2nc(=S)[nH]c3ccccc23)CC1 (stereo not given) | 12 | -2 | 3 | -8
COc1ccccc1C1CCN(C(=O)c2cnn(-c3ccccc3)c2C)CC1 | -3 | 1 | 12* | -1
CCOc1ccc(CC(=O)Nc2sc(Cc3ccccc3)cc2C(N)=O)cc1OCC | -14 | 2 | 9.6* | -49
CSc1ccccc1NC(=O)c1cc(-c2cccnc2)nc2ccc(Br)cc12 | -1 | 0 | 13* | -33
CCCCNCC1C(Oc2ccc(Cl)cc2)C(=O)N1c1ccccc1C (stereo not given) | -80 | 11 | 12* | 4
CCOc1ccc(NC(=O)COc2ccc(C(=O)NCC3CCCO3)cc2OC)cc1 (stereo not given) | 12 | -3 | -1 | -11
CCC(C)c1ccc(O)c(NC(=O)c2cccnc2)c1 (stereo not given) | 3 | 0 | 1 | -23
Cc1cc(S(=O)(=O)Nc2ccc(C(=O)N3CCN(c4ccccc4O)CC3)cc2)ccc1F | -3 | 0 | 14* | -15
O=C(COC(=O)Cc1ccccc1F)NC(=O)NC1CCCC1 | 13 | -3 | 12* | -15
CC(=NNC(=O)CCC(=O)Nc1ccccc1Cl)c1ccco1 | 15 | -3 | -4 | 16
CCN1C(=O)/C(=C\c2cccn2-c2ccc([N+](=O)[O-])cc2)N(CC)C1=S | 7 | -1 | 5 | -18
Cc1ccc(N(CC(=O)N/N=C/c2cc(C)n(-c3ccccc3)c2C)S(C)(=O)=O)c(C)c1 | 15 | -4 | 13* | -16
Nc1cc(=O)nc(SCC(=O)N(C2CCCCC2)C2CCCCC2)n1-c1ccccc1 | -17 | 3 | 13* | -12
O=C(Nc1ccc(NC(=O)c2ccc(Cl)c(S(=O)(=O)N3CCOCC3)c2)cc1)c1ccccc1 | 0 | 0 | 1 | 8
CC(=O)c1c(C)n(CC(=O)NCc2ccco2)c2ccccc12 | -3 | 1 | 9.8* | 9
N#Cc1ccc(COc2cccc3cccnc23)cc1 | -11 | 2 | 14* | -10
COc1cccc(-c2nnn(CC(=O)N3CCC(C)CC3)n2)c1 | 19 | -4 | 3 | -13
O=C(NCc1ccc(F)cc1)c1noc2c1CCCCC2 | -22 | 4 | 14* | -6
CCOCCCNc1nc2c(C)cccn2c(=O)c1/C=C1\SC(=S)N(C(C)CC)C1=O (stereo not given) | -93 | 18* | 0 | -2
CC(C)CC1NC(=O)N(CC(=O)Nc2ccc3c(c2)OCCO3)C1=O (stereo not given) | 10 | -3 | 11* | -19
COc1ccc2nc(C)cc(N/N=C/c3ccc(F)cc3)c2c1 | -153 | 31* | 8 | -29
CCCC(=O)Nc1ccc2c(c1)nc(CCN1CCCCC1)n2C | 17 | -3 | -3 | -1
Cc1ccccc1OCC(=O)NCCCNC(=O)c1ccccn1 | -5 | 1 | 1 | -2
